Screening data from PubChem BioAssay.
A selection: hits, their analogues and other compounds. The true share with any hit is near 19%.
TDP1 cell noCPT = qHTS for Inhibitors of human tyrosyl-DNA phosphodiesterase 1 (TDP1): qHTS in cells in absence of CPT; AID 686978, 2013; Potency, µM (series often up to 46.2 µM), for the others: top-dose activity change, negative = growth inhibition, actives largely listed as inhibitors; DT40 Tdp1-/- hTDP1 cells, no CPT, ATP luminescence, 48 h; 420,000 tested, 15% active; also: potency is read from the fitted curve at half-maximal effect; nearly all actives have a fitted effect of over 55% in size
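Seeded 400 DT40-hTDP1 cells/well (vehicle DMSO, no 20 nM CPT); pinned compounds; ≥48 hr at 37 °C; CellTiter-Glo luminescence as viability measure.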
IL1B secr inh = inflammasome signaling inhibition, IL-1 beta readout; THP-1 LPS/ATP IL-1B secretion, AlphaLISA, 16 h; hits give low values; activity change, % at 57.5 µM; 360,000 tested, 4.7% active; in the data active = activity change below about -50%; inconclusive = mostly about -30% to -49%
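Secreted IL-1B measured by AlphaLISA bead assay after 16 h compound exposure of THP-1 cells; compounds (final up to 57.5 uM) added 1 h before LPS (250 ng/mL) and ATP (1.25 mM) stimulation; lower signal means less secretion.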
HT1080 IDH1KD tx = toxicity to HT-1080 IDH1 knockdown cells (counter line) | HT-1080 IDH1 knockdown viability, ATP luminescence, 48 h | 360,000 tested, 2% active | Potency, µM (top dose mostly 46.1 µM), without a hit: top-dose activity, negative = toxicity, usual class: cytotoxic | AID 686971;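 also: potency is read from the fitted curve at half-maximal effect; 0% = DMSO wells and -100% = cell-free medium wells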
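Using the IDH1-knockdown HT-1080 line run in the same batch and compound series as the NT line, viability after 48 h at 37 °C was determined by CellTiter-Glo luminescence and expressed as % activity.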
HT1080NT lethal = kills 2HG-producing HT-1080-NT fibrosarcoma cells. HT-1080-NT fibrosarcoma viability, CellTiter-Glo ATP luminescence, 48 h. Potency, µM (series often up to 46.1 µM), for the others: at the highest dose activity, negative = less viability, hits mostly cytotoxic. 360,000 tested, 1.6% active;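 also: NT is the 2HG producing partner of a matched IDH1 knockdown line; potency is read from the fitted curve at half-maximal effect; 0% = DMSO-treated cells and -100% = media-only wells without cells; nearly all actives have a fitted effect of over 55% in size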
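A 48-hour cytotoxicity screen used HT-1080-NT cells plated 2 hours before compound delivery. ATP-based CellTiter-Glo luminescence measured viability, normalized to DMSO and no-cell controls.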
ELG1 repair inh = ELG1-dependent DNA repair inhibition; Potency, µM (top dose mostly 46.1 µM), for inactives: at the top dose activity change, negative = inhibition, usual class: inhibitors; HEK293T ELG1-luciferase reporter, luminescence, 16 h; DNA damage induced by 5-fluorouridine; 330,000 tested, 2.3% active; also: potency is read from the fitted curve at half-maximal effect; nearly all actives have a fitted effect of over 55% in size
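Luminescence from the luciferase reporter, measured 30 min after ONE-Glo reagent at room temperature, was the read-out. Beforehand, 2,000 cells per well were exposed for 16 hr at 37 °C to 5-fluorouridine together with compound or vehicle.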
TDP1 cell CPT = DT40-hTDP1 cell growth loss with CPT. AID 686979. chicken DT40 Tdp1-/-;hTDP1 cells + 20 nM CPT, ATP luminescence, 48 h. Potency, µM (titrated, usually from 46.2 µM), for inactives: top-dose activity change, negative = growth inhibition, most hits filed as inhibitors. 420,000 tested, 12% active; also: potency is read from the fitted curve at half-maximal effect; nearly all actives have a fitted effect of over 55% in size
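Chicken DT40 Tdp1-/- cells complemented with human TDP1, 400 cells/well, exposed to compounds plus 20 nM camptothecin for at least 48 h at 37 C; viability read as ATP content by CellTiter-Glo luminescence.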
Active calls of the source: *; ? = inconclusive; . = no result given; [ ] = another dose, or the depositor's remark. Unless noted, calls follow the shape of the dose curve; as a rule, active = well fitted curve in the direction sought with a large enough effect; inconclusive = small, poorly fitted or top-dose-only effect, or another doubt; inactive = no such curve, though single readings can be large; an effect the other way counts as inactive or inconclusive. Unless noted, % is scaled to controls: 0 for no effect and ±100 for the full control effect.

SMILES	TDP1 cell noCPT	IL1B secr inh	HT1080 IDH1KD tx	HT1080NT lethal	ELG1 repair inh	TDP1 cell CPT
COC(=O)c1sc(=S)n(-c2cc(F)ccc2F)c1N	?	-7	-17%	-18%	2%	15µM*
Cc1c(C=O)c2ccccc2n1CC(=O)NC(C)c1ccccc1 (stereo not given)	23µM*	-1	-13%	-24%	?	?
COc1ccc(C(O)c2nc3ccccc3n2C)cc1OC (stereo not given)	12µM*	1	-29%	?	9.2µM*	9.2µM*
CCc1nn(CCCC(=O)N2CCN(c3cccc(OC)c3)CC2)c(=O)c2cc3occc3n12	-27%	.	.	.	.	-19%
Cc1ccc(-c2nc(-c3ccccn3)no2)cc1Cl	12µM*	17	?	?	?	?
CS(=O)(=O)N1CCC2(CCN(Cc3ccncc3)CC2)CC1	-27%	.	.	.	.	-24%
CCOc1ccccc1NC(=O)C(NS(=O)(=O)c1cccc2nsnc12)c1ccccc1 (stereo not given)	?	.	.	.	.	-3%
CC1(C)N=C(N)N=C(N)N1c1ccc(OCC(=O)N2CCOCC2)cc1	?	-12	6.5µM*	23µM*	.	?
O=C(CS(=O)(=O)c1ccc(Cl)cc1)N1CCN(c2ccccc2)CC1	-26%	-20	4%	0%	.	0%
CCCN1C(=O)c2[nH]nc(-c3ccccc3O)c2C1c1ccc(OCc2ccccc2)c(OCC)c1 (stereo not given)	16µM*	.	.	.	.	23µM*
CCOc1ccc2nc(/N=C/c3c(C)[nH]n(-c4ccccc4)c3=O)sc2c1	?	0	-1%	0%	?	?
Cc1ccnc(NC(=O)c2sc3cc(Cl)ccc3c2Cl)c1	-20%	-14	27%	14%	?	-3%
Cc1cc(F)ccc1NC(=O)CCn1nc(C)c(S(=O)(=O)N2CCCCC2)c1C	-7%	.	.	.	.	6%
C[C@@]12C(=O)N(c3ccc(C(F)(F)F)cc3)C(=O)N1[C@@H]1c3ccccc3OC[C@@H]1[C@H]2c1ccccc1	10µM*	0	2%	8%	-23%	7.3µM*
N#Cc1ccc(CN(c2ccncc2)S(=O)(=O)c2ccccc2)cc1	-12%	-2	3%	27%	-8%	3%
COc1ccc(OCC(=O)Nc2ccc(O)c(-c3nc4ccccc4s3)c2)cc1	?	.	.	.	.	0.82µM*
CCN(Cc1ccc(OC)c(F)c1)C(=O)CCl	4.1µM*	-96*	16µM*	18µM*	?	4.1µM*
O=C1CS(=O)(=O)C2(C(=O)N(Cc3ccccc3)c3ccccc32)N1c1ccc(F)c(Cl)c1 (stereo not given)	?	.	.	.	.	-29%
CCOc1ccc2c(c1)c(=O)c(C(=O)c1ccccc1)cn2Cc1ccccc1F	21µM*	.	.	.	.	?
O=C1NC(Cc2ccc(O)cc2)c2nc3cc(Cl)ccc3c(=O)n2-c2cc(Cl)ccc21 (stereo not given)	?	-71*	?	-23%	.	?
CCOC(=O)c1c(NC(=O)CSc2nnnn2-c2ccc(OC)cc2)sc(C)c1C	4.1µM*	-59*	16%	0%	?	6.5µM*
CCOc1ccc(NC(=O)c2ccccc2NC(=O)CN2CCCCCC2)cc1	?	-8	-6%	-4%	11%	-23%
COc1ccccc1OCC(=O)Nc1ccc(S(=O)(=O)N2CCCCCC2)cc1	?	-4	-7%[9.24 µM]	5%	?	?
NC(=S)NN=Cc1cc(-c2cccc(N)c2)ccn1	4.1µM*	134	?	-15%	.	3.7µM*
COc1ccc(OCC(O)CN2CCc3ccccc3C2)cc1 (stereo not given)	3%	-15	-2%	5%	8%	-6%
SMILES	TDP1 cell noCPT	IL1B secr inh	HT1080 IDH1KD tx	HT1080NT lethal	ELG1 repair inh	TDP1 cell CPT
COc1ccc(C2c3[nH]c4ccccc4c3CCN2C(=O)CCC2CCCC2)cc1 (stereo not given)	?	.	.	.	.	21µM*
Cc1ccc(OCC(=O)Nc2cnn(CCCC(=O)O)c2)c([N+](=O)[O-])c1	-10%	2	11%	-4%	0%	2%
COc1ccc(N2CC(NC(=O)NC(C)(C)C)CC2=O)cc1 (stereo not given)	-12%	5	21%	21%	2%	4%
O=C(N/N=C/c1ccccn1)c1sc2ccccc2c1Cl	13µM*	202	?	-12%	?	16µM*
COc1ccc(-n2ncc(C(=O)N3CCN(c4ncccn4)CC3)c2C2CCN(C(=O)OC(C)(C)C)CC2)cc1	-13%	.	.	.	.	-15%
COc1cccc(-c2nc(CS(=O)CC(=O)N3CCN(c4cccc(C(F)(F)F)c4)CC3)c(C)o2)c1 (stereo not given)	13µM*	.	.	.	.	13µM*
CC1=CC2=C(C=O)C(=O)C(C)(O)C(O)C2=CO1 (stereo not given)	?	-62*	-25%	?	.	?
O=C(N/N=C/c1ccc([N+](=O)[O-])o1)c1sc2ccccc2c1Cl	26µM*	-78*	?	-24%	?	23µM*
CCC(C)Cn1cnc2c(Sc3c([N+](=O)[O-])ncn3C)nc(N)nc21 (stereo not given)	23µM*	-56*	?	?	.	16µM*
CCN(CC)S(=O)(=O)c1ccc2c(c1)N(CC(=O)Nc1ccccc1F)C(=O)C1CCCN21 (stereo not given)	?	.	.	.	.	-21%
